Test results: PubChem BioAssay (NCATS)
Values joined by “and” are separate entries in the source; they are usually repeats but may differ in a detail not shown here. Identical values can stand only once. Results filed as inconclusive are left out. Entries that show only a call come without a potency. Active and inactive are the calls of the source. Unless noted, the call rests on the fitted dose curve; in most records, active means well fitted curve in the direction sought with a large enough effect; inconclusive means small, poorly fitted or top-dose-only effect, or another doubt; inactive means no such curve, though single readings can be large; an effect the other way counts as inactive or inconclusive.

Assays:
[1] = qHTS Assay for Lipid Storage Modulators (AID 1519; calls by dose curve); details: Drosophila S3 cells, BODIPY lipid droplet/cell ratio, laser cytometry, cells loaded with oleic acid
Summary of the method: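 Cells seeded at 5,000 per well were treated with compounds over a concentration series and loaded with oleic acid (400 uM, as added). Lipid droplet fluorescence (488 nm excitation, 500-530 nm channel) was read by laser-scanning cytometry and normalized to 20 uM Triacsin C.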

[2] = target: Ubiquitin carboxyl-terminal hydrolase 1 (Homo sapiens) (UniProt O94782); experiment: Inhibitors of USP1/UAF1: Pilot qHTS (AID 504865); details: purified USP1/UAF1, Ub-rhodamine cleavage fluorescence; series mostly up to 54.9 µM; further: nearly all actives have a fitted effect of over 35% in size; further: potency means the concentration at half of the fitted maximal effect;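 on activity change, negative = inhibition: rhodamine fluorescence freed from ubiquitin-rhodamine substrate followed over time; top concentration of the series differs between compounds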
Summary of the method: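 USP1/UAF1 complex (1nM) preincubated with compound 15 min at room temperature, then Ub-Rho substrate (150nM final) added. Fluorescence read kinetically at 480/540 nm, 6 reads every 60 seconds. Buffer: 50mM HEPES pH 7.8, 0.5mM EDTA, 0.1 mg/ml BSA, 1mM TCEP, 0.01% Tween-20.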

[3] = target: Luciferin 4-monooxygenase (Photinus pyralis) (UniProt P08659); experiment: Biochemical firefly luciferase enzyme assay for NPC (AID 624030);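 further: purified P. pyralis luciferase at 10 nM with luciferin and ATP substrate; nearly all actives have a fitted effect of over 70% in size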; details: purified P. pyralis luciferase, luminescence, 5 min; series mostly up to 58.6 µM
Summary of the method: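 Counter-screen for direct inhibition of the luciferase enzyme by approved-drug library compounds, run at 10 nM enzyme in 50 mM Tris acetate (final). Luminescence was read within 5 min of enzyme-buffer addition and normalized to PTC124 versus DMSO (0%).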

[4] = qHTS profiling for inhibitors of Plasmodium falciparum proliferation (AID 504749); further: nearly all actives have a fitted effect of over 60% in size; details: P. falciparum in erythrocytes, SYBR Green DNA, 72 h
Summary of the method: (§1)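 P. falciparum-infected erythrocytes (0.3% parasitemia, 2.5% hematocrit final) were exposed to compounds for 72 h at 37 C in 5% CO2, then lysed with SYBR Green buffer overnight at room temperature; parasite DNA fluorescence was normalized to artemisinin and DMSO controls.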

CP238 = experiment: as above; details: P. falciparum in erythrocytes, SYBR Green DNA, 72 h; series mostly up to 12.8 µM
Summary of the method: as §1

CP262 = experiment: as above; details: P. falciparum in erythrocytes, SYBR Green DNA, 72 h; series mostly up to 12.8 µM
Summary of the method: as §1

CP325 = experiment: as above; details: P. falciparum in erythrocytes, SYBR Green DNA, 72 h; series mostly up to 12.8 µM
Summary of the method: as §1

ECU = experiment: as above; details: P. falciparum in erythrocytes, SYBR Green DNA, 72 h; series mostly up to 12.8 µM
Summary of the method: as §1

FAB9 = experiment: as above; details: P. falciparum in erythrocytes, SYBR Green DNA, 72 h; series mostly up to 12.8 µM
Summary of the method: as §1

HB3 = experiment: as above; details: P. falciparum in erythrocytes, SYBR Green DNA, 72 h; series mostly up to 12.8 µM
Summary of the method: as §1

JCK = experiment: as above; details: P. falciparum in erythrocytes, SYBR Green DNA, 72 h; series mostly up to 12.8 µM
Summary of the method: as §1

[5] = AP1 Signaling Pathway (AID 357; active means well fitted curve in either direction with a large enough effect, not every such curve was filed as active); details: ME-180 AP-1-bla reporter, EGF-induced, beta-lactamase ratio, 5 h; at 7.69 µM (top of the series) unless noted
Summary of the method: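 ME-180 cells with beta-lactamase reporter under AP-1 response element, stimulated with EC50 EGF; compounds tested in titration series, 5 h at 37 °C. CCF4 substrate added 2.5 h at room temperature; 460/530 nm emission ratio gave %activity and AC50.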

[6] = target: Cytochrome P450 1A2 (Homo sapiens) (UniProt P05177); experiment: p450-cyp1a2 (AID 410; calls by dose curve); details: recombinant CYP1A2, luciferin-ME demethylation, luminescence; series mostly up to 57 µM
Summary of the method: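 Inhibition was calculated relative to 57 uM furafylline (full inhibition). The reaction used human CYP1A2 at 20nM with Luciferin-ME at its Km, 100uM, driven by an NADPH-regenerating system for 60 min at room temperature.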

[7] = NFAT Signaling Pathway (AID 444; active means well fitted curve in either direction with a large enough effect, not every such curve was filed as active;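 further: carbachol stimulus at about its EC50 of 1 µM final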); details: Jurkat NFAT-bla M1, carbachol, beta-lactamase ratio, 5 h; at 7.69 µM (top of the series) unless noted
Summary of the method: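 Jurkat cells carrying an NFAT-driven β-lactamase reporter and co-transfected muscarinic M1 receptor were treated with compound plus carbachol (1 uM final, an EC50 level) for 5 h at 37 °C. CCF4 loading followed for 1 h at RT; 460/530 nm ratio gave %activity.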

[8] = Stat Signaling Pathway (AID 446; active means well fitted curve in either direction with a large enough effect, not every such curve was filed as active;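 further: ME-180 cervical cancer cells given 40 pM IL-6 alongside compound; SIE-controlled beta-lactamase reporter measured as 460/530 nm FRET emission ratio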); details: ME-180 SIE beta-lactamase reporter, IL-6 stimulated, 5 h; at 7.69 µM (top of the series) unless noted
Summary of the method: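 ME-180 cells carrying a SIE-driven beta-lactamase reporter are stimulated with 40 pM IL-6 for 5 h at 37C in the presence of compound. The 460/530 nm FRET substrate ratio is read after 2.5 h at RT. Data are normalised to 300 pM IL-6 and to 125 nM JAK inhibitor controls.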

[9] = target: Glucocorticoid receptor (Homo sapiens) (UniProt P04150); experiment: GR-GFP Redistribution (AID 450;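 active means compounds whose dose series gives a full or clear partial fitted curve of increased nuclear translocation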; further: potency means the concentration at half of the fitted maximal effect); details: U2OS GR-GFP nuclear translocation, laser cytometry, 2 h
[10] = target: Glucocorticoid receptor (Homo sapiens) (UniProt P04150); experiment: GR-EFC Redistribution (AID 451; calls by dose curve; further: potency means the concentration at half of the fitted maximal effect); details: CHO-K1 GR-EFC translocation, beta-gal luminescence, 2 h
Summary of the method: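 CHO-K1 cells stably expressing nuclear-localized β-gal enzyme acceptor and GR fused C-terminally to the enzyme donor fragment; ligand-driven nuclear translocation restores β-gal by complementation. Compounds titrated up to 46 uM final, 2 h at 37 °C; luminescence read.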

[11] = target: Mitogen-activated protein kinase 10 (Mus musculus) (UniProt Q61831); experiment: JNK3 AlphaScreen Assay (AID 530; active means well fitted curve in either direction with a large enough effect, not every such curve was filed as active;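 further: kinase came from lysate of stimulated human HepG2 cells; signal reports phosphorylation of biotinylated GST-cJun 1-79 at Ser73 with 10 µM ATP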); details: JNK3 lysate, c-Jun phosphorylation; series mostly up to 57.1 µM
Summary of the method: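 JNK3 came from HepG2 lysates pre-activated with IL-1beta and TNF-alpha and phosphorylated biotinylated GST-cJun (1-79) at 10 uM ATP, pH 7.6, room temperature. Compounds were titrated. AlphaScreen signal used anti-phospho-cJun (Ser73) antibody.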

[12] = target: 3',5'-cyclic-AMP phosphodiesterase 4B (Homo sapiens) (UniProt Q07343); experiment: qHTS Assay for Inhibitors of PDE-IV (AID 607; active means well fitted activation curve with a large enough effect in the main read-out, with a control signal flat, not every such curve was filed as active); details: HEK293 ACTOne CNG channel cells, membrane potential fluorescence; series mostly up to 22.9 µM
Summary of the method: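 HEK293 ACTOne cells with CNG channel (1000/well), endogenous PDE4; membrane potential dye, compounds up to 22.9 uM final. Fluorescence Ex 535/Em 590; RO 20-1724 (100 uM final) as reference.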

[13] = target: ATP-dependent 6-phosphofructokinase (Trypanosoma brucei brucei) (UniProt O15648); experiment: qHTS Assay to Find Inhibitors of T. brucei phosphofructokinase: hit validation (AID 492961);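 further: luminescence reports ADP formed as PFK phosphorylates fructose-6-phosphate with ATP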; details: T. brucei PFK, ADP-Glo luminescence; series mostly up to 24.3 µM
Summary of the method: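 Percent activity derived from corrected luminescence, normalized between 0x and 1x enzyme controls, then fitted to concentration-response curves. Conditions: 1.25 nM PFK, 0.1 mM ATP, 0.5 mM F6P, 45 min RT.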

[14] = measured here: cell count channel max response
[15] = measured here: lipid channel max response
[16] = at 12.8 µM (top of the series), parasite line A
[17] = at 12.8 µM (top of the series), parasite line B

Sequence of Glucocorticoid receptor (Homo sapiens) (P04150 whole entry, looked up, the tested form may be a part): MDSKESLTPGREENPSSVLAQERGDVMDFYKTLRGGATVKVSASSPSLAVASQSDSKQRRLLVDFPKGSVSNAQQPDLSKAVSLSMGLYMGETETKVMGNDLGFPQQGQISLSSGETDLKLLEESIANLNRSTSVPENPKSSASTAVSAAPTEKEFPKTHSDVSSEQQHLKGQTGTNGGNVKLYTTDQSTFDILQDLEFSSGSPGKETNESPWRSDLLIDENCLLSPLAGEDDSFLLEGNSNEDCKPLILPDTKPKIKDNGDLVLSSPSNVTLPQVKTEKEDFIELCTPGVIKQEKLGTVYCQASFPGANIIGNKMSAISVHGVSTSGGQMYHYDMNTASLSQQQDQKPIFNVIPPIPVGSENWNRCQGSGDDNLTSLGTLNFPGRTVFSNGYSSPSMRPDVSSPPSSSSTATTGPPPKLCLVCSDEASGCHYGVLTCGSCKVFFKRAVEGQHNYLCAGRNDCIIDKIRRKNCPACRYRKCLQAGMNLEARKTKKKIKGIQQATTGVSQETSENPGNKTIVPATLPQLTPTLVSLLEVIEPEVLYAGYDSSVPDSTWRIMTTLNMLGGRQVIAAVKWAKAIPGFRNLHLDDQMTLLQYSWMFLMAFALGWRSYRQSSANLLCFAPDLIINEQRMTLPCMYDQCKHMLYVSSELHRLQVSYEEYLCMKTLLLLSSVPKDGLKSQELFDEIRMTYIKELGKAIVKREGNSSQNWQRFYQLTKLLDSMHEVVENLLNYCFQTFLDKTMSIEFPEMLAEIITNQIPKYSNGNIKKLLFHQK
Sequence of 3',5'-cyclic-AMP phosphodiesterase 4B (Homo sapiens) (Q07343 whole entry, looked up): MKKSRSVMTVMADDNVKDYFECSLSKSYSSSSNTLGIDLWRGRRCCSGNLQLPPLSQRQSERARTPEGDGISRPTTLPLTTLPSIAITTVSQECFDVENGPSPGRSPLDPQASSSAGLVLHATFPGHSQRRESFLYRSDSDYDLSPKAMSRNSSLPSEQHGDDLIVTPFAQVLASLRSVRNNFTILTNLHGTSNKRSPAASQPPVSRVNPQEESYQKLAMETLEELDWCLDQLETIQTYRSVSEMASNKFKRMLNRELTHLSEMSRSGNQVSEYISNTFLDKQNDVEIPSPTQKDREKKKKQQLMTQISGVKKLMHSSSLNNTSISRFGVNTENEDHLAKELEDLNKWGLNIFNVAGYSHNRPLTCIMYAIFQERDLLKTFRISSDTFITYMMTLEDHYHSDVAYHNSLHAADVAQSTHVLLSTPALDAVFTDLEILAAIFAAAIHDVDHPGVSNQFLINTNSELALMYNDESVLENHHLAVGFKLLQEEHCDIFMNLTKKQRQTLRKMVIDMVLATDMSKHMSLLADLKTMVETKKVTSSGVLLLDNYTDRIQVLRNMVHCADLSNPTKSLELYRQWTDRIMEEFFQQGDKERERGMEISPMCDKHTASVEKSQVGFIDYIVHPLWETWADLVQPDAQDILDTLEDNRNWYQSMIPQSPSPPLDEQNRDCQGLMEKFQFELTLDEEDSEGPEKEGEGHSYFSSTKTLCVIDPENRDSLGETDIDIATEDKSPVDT
Sequence of Ubiquitin carboxyl-terminal hydrolase 1 (Homo sapiens) (O94782 whole entry, looked up): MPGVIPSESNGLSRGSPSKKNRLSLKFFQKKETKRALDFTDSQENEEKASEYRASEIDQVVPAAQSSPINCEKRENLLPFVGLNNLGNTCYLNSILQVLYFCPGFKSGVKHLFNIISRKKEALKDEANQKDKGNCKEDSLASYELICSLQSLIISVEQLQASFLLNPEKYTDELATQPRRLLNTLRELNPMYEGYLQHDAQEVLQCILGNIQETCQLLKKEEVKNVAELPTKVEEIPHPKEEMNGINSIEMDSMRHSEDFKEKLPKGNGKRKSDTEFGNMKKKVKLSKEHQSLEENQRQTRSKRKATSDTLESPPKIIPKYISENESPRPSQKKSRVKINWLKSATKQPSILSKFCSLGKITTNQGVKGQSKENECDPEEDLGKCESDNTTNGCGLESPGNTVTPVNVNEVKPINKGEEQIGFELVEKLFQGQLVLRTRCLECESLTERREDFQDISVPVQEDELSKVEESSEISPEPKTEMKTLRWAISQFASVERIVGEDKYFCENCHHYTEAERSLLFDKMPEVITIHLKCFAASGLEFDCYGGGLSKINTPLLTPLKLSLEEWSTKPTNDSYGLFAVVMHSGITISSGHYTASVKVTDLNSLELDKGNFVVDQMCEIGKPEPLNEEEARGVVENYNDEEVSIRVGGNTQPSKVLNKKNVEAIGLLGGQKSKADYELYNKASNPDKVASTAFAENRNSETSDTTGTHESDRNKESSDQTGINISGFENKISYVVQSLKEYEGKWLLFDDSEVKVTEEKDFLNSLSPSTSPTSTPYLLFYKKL
Sequence of Luciferin 4-monooxygenase (Photinus pyralis) (P08659 whole entry, looked up): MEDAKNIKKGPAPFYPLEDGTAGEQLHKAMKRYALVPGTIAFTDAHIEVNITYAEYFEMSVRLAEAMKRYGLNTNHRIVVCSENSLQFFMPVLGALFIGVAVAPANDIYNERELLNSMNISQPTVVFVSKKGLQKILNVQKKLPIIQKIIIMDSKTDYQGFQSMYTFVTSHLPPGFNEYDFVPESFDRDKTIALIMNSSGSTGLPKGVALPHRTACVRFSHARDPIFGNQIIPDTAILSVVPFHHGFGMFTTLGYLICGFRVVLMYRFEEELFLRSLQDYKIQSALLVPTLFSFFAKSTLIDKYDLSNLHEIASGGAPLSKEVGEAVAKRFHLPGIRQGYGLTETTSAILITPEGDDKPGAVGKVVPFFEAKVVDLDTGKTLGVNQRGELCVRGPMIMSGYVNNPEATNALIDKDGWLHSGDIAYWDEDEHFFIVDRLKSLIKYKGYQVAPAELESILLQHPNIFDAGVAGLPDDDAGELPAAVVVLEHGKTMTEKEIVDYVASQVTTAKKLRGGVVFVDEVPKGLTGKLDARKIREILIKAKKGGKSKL
Sequence of Cytochrome P450 1A2 (Homo sapiens) (P05177 whole entry, looked up): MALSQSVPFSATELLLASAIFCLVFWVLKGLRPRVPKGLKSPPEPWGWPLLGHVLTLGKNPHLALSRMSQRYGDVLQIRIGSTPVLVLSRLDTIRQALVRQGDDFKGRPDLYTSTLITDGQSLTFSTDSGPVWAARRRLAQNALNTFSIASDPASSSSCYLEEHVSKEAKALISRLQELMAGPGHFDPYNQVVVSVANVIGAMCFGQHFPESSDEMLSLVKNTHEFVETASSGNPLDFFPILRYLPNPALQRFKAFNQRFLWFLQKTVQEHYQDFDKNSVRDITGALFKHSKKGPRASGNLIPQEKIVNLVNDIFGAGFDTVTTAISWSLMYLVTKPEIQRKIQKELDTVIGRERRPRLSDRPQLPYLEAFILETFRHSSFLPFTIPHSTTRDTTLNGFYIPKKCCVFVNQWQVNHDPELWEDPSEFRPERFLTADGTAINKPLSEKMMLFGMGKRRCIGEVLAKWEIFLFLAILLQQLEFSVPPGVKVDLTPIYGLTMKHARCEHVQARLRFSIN
Sequence of ATP-dependent 6-phosphofructokinase (Trypanosoma brucei brucei) (O15648 whole entry, looked up): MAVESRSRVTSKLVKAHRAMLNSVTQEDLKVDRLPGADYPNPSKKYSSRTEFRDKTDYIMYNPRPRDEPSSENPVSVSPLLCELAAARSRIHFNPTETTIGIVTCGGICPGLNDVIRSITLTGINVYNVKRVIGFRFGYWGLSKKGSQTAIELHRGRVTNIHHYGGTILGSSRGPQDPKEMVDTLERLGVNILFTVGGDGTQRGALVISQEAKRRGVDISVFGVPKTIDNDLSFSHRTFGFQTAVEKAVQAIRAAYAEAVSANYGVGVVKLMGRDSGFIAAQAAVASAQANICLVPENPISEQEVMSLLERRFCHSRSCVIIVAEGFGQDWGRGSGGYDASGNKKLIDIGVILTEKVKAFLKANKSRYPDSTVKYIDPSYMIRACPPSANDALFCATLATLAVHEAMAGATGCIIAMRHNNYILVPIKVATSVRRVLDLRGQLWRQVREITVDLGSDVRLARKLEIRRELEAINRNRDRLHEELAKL

Question: Which results are given for `CO/N=C(/C(=O)NC1C(=O)N2C(C(=O)O)=C(CSc3nc(=O)c(O)nn3C)CSC12)c1csc(N)n1` (stereo unspecified)?
Answer: activity change, negative = inhibition ([1]; at 57.5 µM (top of the series)): 7.84% (inactive) and 13.9% (inactive); max response [1, 14]: 7.61% and 7.25%; max response [1, 15]: 18.4% and 25.1%; Potency [2]: inactive; outcome [3]: inactive; activity, negative = inhibition ([4]; at 28.7 µM (top of the series), parasite line A): 11.8% (inactive); activity, negative = inhibition ([4]; at 28.7 µM (top of the series), parasite line B): 6.03% (inactive); Potency (CP238): inactive; Potency (CP262): inactive; Potency (CP325): inactive; Potency (ECU): inactive; Potency (FAB9): inactive; Potency (HB3): inactive; Potency (JCK): inactive

Question: For `C1CCN2C[C@H]3C[C@H](CN4CCCCC34)C2C1` (stereo partly specified), which activity change, negative = inhibition ([1]; at 57.5 µM (top of the series)) is on record?
Answer: 2.4% (inactive) and 4.93% (inactive)

Question: What about the max response [1, 14] of the same compound?
Answer: 17.1% and 11%

Question: And the max response [1, 15]?
Answer: 19.7% and 18.8%

Question: And the Potency [2]?
Answer: inactive

Question: Which activity change, negative = inhibition [5] does the source give for `COc1ccc(C[C@@H]2c3cc(OC)c(OC)cc3CC[N@+]2(C)CCC(=O)OCCCCCOC(=O)CC[N@@+]2(C)CCc3cc(OC)c(OC)cc3[C@H]2Cc2ccc(OC)c(OC)c2)cc1OC` here?
Answer: -6.73% [at 17.2 µM] (inactive)

Question: What about the Potency [6] of the same compound?
Answer: inactive

Question: What about the activity change, negative = inhibition [7] of the same compound?
Answer: -23.4% [at 17.2 µM] (inactive)

Question: What about the activity, negative = inhibition [8] of the same compound?
Answer: 10.6% [at 17.2 µM] (inactive)

Question: And the Potency [9]?
Answer: > 20.6 µM (inactive)

Question: And the Potency [10]?
Answer: > 20.6 µM (inactive)

Question: What about the Potency [11] of the same compound?
Answer: inactive

Question: And the Potency [12]?
Answer: inactive

Question: What about the activity change, negative = inhibition ([1]; at 25.7 µM (top of the series)) of the same compound?
Answer: -3.87% (inactive)

Question: And the max response [1, 14]?
Answer: 15.3%

Question: And the max response [1, 15]?
Answer: 6.6%

Question: What about the outcome [13] of the same compound?
Answer: inactive

Question: And the Potency [2]?
Answer: inactive

Question: And the outcome [3]?
Answer: inactive

Question: And the activity, negative = inhibition [4, 16]?
Answer: -5.94% (inactive)

Question: And the activity, negative = inhibition [4, 17]?
Answer: 13.8% (inactive)

Question: And the Potency (CP238)?
Answer: inactive

Question: What about the Potency (CP262) of the same compound?
Answer: inactive

Question: What about the Potency (CP325) of the same compound?
Answer: inactive

Question: And the Potency (ECU)?
Answer: inactive

Question: What about the Potency (FAB9) of the same compound?
Answer: inactive

Question: And the Potency (HB3)?
Answer: inactive

Question: What about the Potency (JCK) of the same compound?
Answer: inactive

Question: For `CN(C)[C@H]1C(=O)C(C(=O)NCN2CCCC2)=C(O)[C@]2(O)C(=O)C3=C(O)c4c(O)cccc4[C@@](C)(O)[C@H]3C[C@@H]12`, which Potency [6] is on record?
Answer: inactive

Question: What about the activity change, negative = inhibition [7] of the same compound?
Answer: -7.08% [at 17.2 µM] (inactive)

Question: And the activity, negative = inhibition [8]?
Answer: 7.95% [at 17.2 µM] (inactive)

Question: What about the Potency [9] of the same compound?
Answer: > 20.6 µM (inactive)

Question: And the Potency [10]?
Answer: > 20.6 µM (inactive)

Question: What about the Potency [11] of the same compound?
Answer: inactive

Question: What about the Potency [12] of the same compound?
Answer: inactive

Question: And the activity change, negative = inhibition ([1]; at 25.7 µM (top of the series))?
Answer: -2.08% (inactive)

Question: What about the max response [1, 14] of the same compound?
Answer: -14%

Question: What about the max response [1, 15] of the same compound?
Answer: -16.5%

Question: What about the outcome [13] of the same compound?
Answer: inactive

Question: What about the Potency [2] of the same compound?
Answer: 28.2 µM (active)

Question: And the outcome [3]?
Answer: inactive

Question: What about the activity, negative = inhibition [4, 16] of the same compound?
Answer: -2.6% (inactive)

Question: And the activity, negative = inhibition [4, 17]?
Answer: 2.5% (inactive)

Question: What about the Potency (CP238) of the same compound?
Answer: inactive

Question: What about the Potency (CP262) of the same compound?
Answer: inactive

Question: And the Potency (CP325)?
Answer: inactive

Question: And the Potency (ECU)?
Answer: inactive

Question: What about the Potency (FAB9) of the same compound?
Answer: inactive

Question: What about the Potency (HB3) of the same compound?
Answer: inactive

Question: And the Potency (JCK)?
Answer: inactive

Question: Which activity change, negative = inhibition [5] does the source give for `CN(C)CCOC(c1ccccc1)c1ccccc1` (tested in a mixture with another compound) here?
Answer: 27.4% [at 17.2 µM] (inactive) and 19.6% [at 17.2 µM] (inactive)

Question: What about the activity change, negative = inhibition [7] of the same compound?
Answer: -93.6% [at 17.2 µM] (active)

Question: And the activity, negative = inhibition [8]?
Answer: 7.8% [at 17.2 µM] (inactive) and 0.334% [at 17.2 µM] (inactive)

Question: What about the Potency [11] of the same compound?
Answer: inactive

Question: And the Potency [12]?
Answer: inactive

Question: What about the activity change, negative = inhibition ([1]; at 25.7 µM (top of the series)) of the same compound?
Answer: -3.15% (inactive)

Question: And the max response [1, 14]?
Answer: -0.682%

Question: What about the max response [1, 15] of the same compound?
Answer: -4.36%
